Assay results published in PubChem BioAssay AID2315 (National Center for Advancing Translational Sciences (NCATS), 2010).
Where “and” joins values, the source holds several entries; their conditions need not be identical. Equal entries are not always repeated. Screen size: about 290,000 compounds; about 27,000 (9.3%) were called active. This is one part of a sample in which actives are shown more often than they occur. Values without a mark were called inactive. No stated cut-off is given here; in the data, active means inhibition mostly above about 28% (no sharp cut-off); inactive means mostly below about 43%.

Experiment: A qHTS for Small Molecule Inhibitors of Shiga Toxin; further: 0% is about no effect
Settings: Vero cells, Shiga toxin protein synthesis inhibition reporter; at 38.7 µM, active compounds read high
For `Cc1ccc(C(=O)OCc2nc(N)nc(Nc3ccccc3C)n2)cc1`, the inhibition was -11.7%.
With `COc1cc(NC(=O)CSc2ccc(-c3cccnc3)nn2)cc(OC)c1` the inhibition was 15.3%.
Compound `NC(=O)Cc1ccc2c(c1)[nH]c1ccccc12` has an inhibition of 11.9%.
With `CC(=O)c1cc2c(cc1NC(=O)Cn1nc(-c3ccc(F)cc3)ccc1=O)OCO2` the inhibition was 20.6%.
In the case of `Cc1ccc(-n2c(SCC(=O)N3CCC(C(=O)O)CC3)nc3ccccc3c2=O)cc1C`, the inhibition is reported as 45.4% (active).
Work on `Cc1ccc(NC(=O)CSc2sc3c(O)cc(=O)[nH]c3c2C#N)cc1C` yielded an inhibition of -11.9%.
For `O=S(=O)(/N=C(/Nc1ccccn1)c1ccccc1)c1ccc(Cl)cc1`, the inhibition was 14.8%.
In the case of `C=CCn1c(=NC(=O)c2cccs2)sc2cc(NC(C)=O)ccc21`, the inhibition is reported as 47.4% (active).
With `Cc1ccc(Cl)cc1NC(=O)C1CCCN(c2cnccn2)C1` (stereo not drawn) the inhibition was -10.6%.
`Cc1nc2cc(-c3ccc(F)cc3)nn2c(N2CCOCC2)c1C` gave an inhibition of 62.6%.
With `CC(C)(C)C1C/C(=C/c2ccco2)C(=O)/C(=C/c2ccco2)C1` (stereo not drawn) the inhibition was 46.5% (active).
Work on `COc1ccccc1OCc1nnc(SCC(N)=O)n1-c1ccccc1` yielded an inhibition of 7.34%.
In the case of `Cc1nc2ccccc2nc(C)c1=NOCc1ccc(Cl)cc1Cl`, the inhibition is reported as 112% (active).
For `OCc1ccc(OCCCOc2cccc3cccnc23)cc1`, the inhibition was 31.7%.
`COCCN1C(=O)N(c2ccc(Cl)cc2)C(=O)C1CC(=O)Nc1cc(OC)cc(OC)c1` (stereo not drawn) gave an inhibition of 0.637%.
Compound `Cc1ncc(CC(=O)n2cc(C(=O)c3cc(Cl)ccc3O)cn2)s1` has an inhibition of 8.82%.
`O=C(O)c1cc(S(=O)(=O)N(Cc2ccccc2)c2ccccc2)ccc1Cl` gave an inhibition of -7.94%.
For `O=C(O)Cc1csc(-c2cccc(Oc3ccccc3)c2)n1`, the inhibition was -2.34% and 18.5%.
For `COc1ccccc1C(=O)NC(=S)Nc1ccccc1N1CCCCC1`, the inhibition was 39.8% (active).
`CS(=O)(=O)N1CCc2cc(C(=O)Nc3ccccc3)ccc21` gave an inhibition of 3.54%.
Compound `CCN(CC)S(=O)(=O)c1ccc(Cl)c(C(=O)NCCN2CCOCC2)c1` has an inhibition of -6.97%.
Compound `Cc1ccccc1N1CC(c2nc3ccccc3[nH]2)CC1=O` (stereo not drawn) has an inhibition of -11.9%.
With `CN(Cc1ccccc1)C(=O)c1ccc(COc2ccccc2)cc1` the inhibition was 12.4%.
With `CN(C(=O)COC(=O)CNC(=O)C12CC3CC(CC(C3)C1)C2)c1ccccc1` the inhibition was 11.2%.
Work on `CC1CN(C(=O)CCC(=O)NC2CCN(Cc3ccccc3)CC2)c2ccccc2O1` (stereo not drawn) yielded an inhibition of 10.3%.
With `COc1ccc(-c2cn3ccsc3n2)cc1` the inhibition was 43.6% (active).
Work on `Cc1cc(C)nc(Nc2cc([N+](=O)[O-])ccc2C)n1` yielded an inhibition of -5.77%.
`Cc1ccc2[nH]cc(CCCN3C(=O)c4ccccc4C3=O)c2c1` showed an inhibition of 1.09%.
In the case of `COc1cc(OC)c(C(=O)Nc2ccc(N(C)C)cc2)cc1OC`, the inhibition is reported as 77.9% (active).
In the case of `O=C(c1ccc2c(c1)OCO2)N1CCN(C(=O)c2ccco2)CC1`, the inhibition is reported as 17%.
Compound `Cc1ccc(CC(=O)Nc2ccc(OC(F)F)c(Cl)c2)cc1C` has an inhibition of -4.66%.
With `CCCn1c(C)cc(/C=C(\C#N)C(=O)OCC(=O)Nc2cc(OC)c(OC)c(OC)c2)c1C` the inhibition was 32.6% (active).
In the case of `O=C(COc1ccc(S(=O)(=O)N2CCOCC2)cc1Cl)N1CCOCC1`, the inhibition is reported as -5.97%.
With `Cc1cc(-n2cnc(-c3cn(C)nc3C)n2)no1` the inhibition was 52.5% (active).
With `NNC(=O)CNC(c1ccccc1)c1cc(Cl)ccc1NC(=O)c1ccccc1` (stereo not drawn) the inhibition was -4.52%.
In the case of `c1ccc(-c2cc(-c3ccccc3)[nH]n2)cc1`, the inhibition is reported as 129% (active).
`CCn1c(SCC(=O)NNC(=O)c2ccc(OC)cc2)nnc1C(C)C` showed an inhibition of -2.63%.
Work on `CC(NC(=O)Cn1cc(C(F)(F)F)cc(Cl)c1=O)c1ccccc1` (stereo not drawn) yielded an inhibition of -1.42%.
`COc1cccc(C(=O)Nc2nnc(S(=O)(=O)N3CCCCC3)s2)c1` showed an inhibition of 6.87%.
For `Cc1snc(SCc2c(F)cccc2Cl)c1C#N`, the inhibition was -6.99%.
For `O=C(Nc1ccc(S(=O)(=O)Nc2ccccn2)cc1)c1ccccc1`, the inhibition was -16.3%.
With `CCCOC1CCCN(C(=O)c2cc(COc3cncc(Cl)c3)on2)C1` (stereo not drawn) the inhibition was 54.4% (active).
`Cc1cccc2sc(N(CCCN(C)C)C(=O)CCS(=O)(=O)c3ccccc3)nc12` gave an inhibition of 6.64%.
Work on `Cc1ccc(CNC(=O)[C@@H](NC(=O)Cc2ccccc2)C(C)C)cc1` yielded an inhibition of -12.1%.
`COc1ccc(C)cc1N(C(=O)Cn1nnc(-c2ccc(C)o2)n1)C(C(=O)NC1CCCC1)c1ccncc1` (stereo not drawn) showed an inhibition of -2.11%.
`Cc1nc(-c2ccc(Cl)cc2)sc1C(=O)NN` gave an inhibition of -18.4%.
In the case of `O=C(/C=C/Sc1ncn[nH]1)c1ccc(Cl)cc1`, the inhibition is reported as 32.3% (active).
Compound `Cc1nn(CC(=O)Nc2ccc3c(c2)OCO3)c(C)c1[N+](=O)[O-]` has an inhibition of -8.73%.
With `CC(=O)c1ccc(S(=O)(=O)N2CCC3(CC2)OCCO3)cc1` the inhibition was -3.96%.
Work on `Cc1cc(NC(=O)Nc2c[nH]c(=O)[nH]c2=O)ccc1Br` yielded an inhibition of -3.83%.
In the case of `Cn1c(SCC(=O)N2CCCC2)nnc1-c1ccc2c(c1)OCO2`, the inhibition is reported as 38.6%.
In the case of `COc1ccc(NC(=O)c2sc3nc(C)nc(N4CCN(c5ccccn5)CC4)c3c2C)c(OC)c1`, the inhibition is reported as -5.19%.
`COc1cc(C2C3=C(CCCC3=O)OC3=C2C(=O)CCC3)ccc1OCC(=O)Nc1ccccc1` showed an inhibition of 37.9%.
In the case of `CCCc1cc(=O)[nH]c(SCC(=O)c2cc(C)n(CCC)c2C)n1`, the inhibition is reported as -17.8%.
`Cc1ccc(C)c(NC(=O)c2ccc3nccnc3c2)c1` gave an inhibition of 19.7%.
Work on `COc1ccc(CC(=O)NC2CCSc3ccccc32)cc1OC` (stereo not drawn) yielded an inhibition of -2.96%.
With `CC(=O)N1c2ccc(S(=O)(=O)N3CCC(C(=O)NC4CCCCC4C)CC3)cc2CC1C` (stereo not drawn) the inhibition was -11.2%.
`Cc1cc(N2C(=O)C(O)=C(C(=O)c3ccc(C)o3)C2c2ccc(OCc3ccccc3)cc2)no1` (stereo not drawn) gave an inhibition of -3.21%.
With `O=C(O)c1ccccc1-c1ccccc1C(=O)NCCc1ccccc1` the inhibition was 23.5%.
`COc1ccccc1-c1nc(C#N)c(N2CCC(C(N)=O)CC2)o1` showed an inhibition of -15%.
`Cc1cc(C(F)F)n2nc(C(=O)Nc3ccc(S(=O)(=O)NC45CC6CC(CC(C6)C4)C5)cc3)nc2n1` gave an inhibition of -15.3%.
`O=C(N/N=C/c1ccc([N+](=O)[O-])cc1)c1c[nH]c2ccccc12` gave an inhibition of 35.6%.
For `O=C(Cn1cnc2c(cnn2-c2ccc(F)cc2)c1=O)NCCc1ccccc1`, the inhibition was -0.429%.
